Screening results (PubChem)
CYP2C9 inh – blockers of cytochrome P450 2C9 activity – biochemical, luminescence, ADME assay, primary screen; P11712; CYP2C9 Supersomes, luciferin-H conversion; inhibition, % at 5 µM; hit rate 20% among 96,000; AID 777, 2007;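 active = blocking of liver enzyme CYP2C9 beyond about 50% at 5 µM, limit read from the data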
CYP2C19 inhib – blockers of cytochrome P450 2C19 activity – biochemical, luminescence, ADME assay, primary screen | P33261 | CYP2C19 Supersomes, luciferin-H EGE luminescence, 30 min | inhibition, % at 5 µM | hit rate 21% among 96,000;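 active = CYP2C19 inhibition above a set limit at 5 µM in the primary screen, cut at about 50% in these data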;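 also: plate controls were negative control wells for no effect and 2.5 mM tranylcypromine positive control for full effect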
CYP2C19 act – human CYP2C19 activators, primary screen, biochemical, luminescence | recombinant CYP2C19, luciferin-H EGE luminescence; stronger effect = higher value; 0 = fully inhibited enzyme, 1 = untreated enzyme | activation factor at 5 µM | 96,000 tested, under 10 active | AID 1025, 2008;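 active = activation factor of at least 2 at 5 µM in the primary screen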;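 also: 0 = wells with 2.5 mM tranylcypromine and 1 = vehicle-only wells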
CYP2C9 act – human CYP2C9 activators, primary screen, biochemical, luminescence | Cytochrome P450 2C9 (Homo sapiens), P11712 | recombinant CYP2C9, luciferin-H conversion; stronger effect = higher value; factor 1 = untreated enzyme, 0 = blocked | activation factor at 5 µM | hit rate 1.4% among 96,000;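 active = activation factor of 2 or more for CYP2C9 at a 5 µM dose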;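 also: 0 = sulfaphenazole-blocked wells and 1 = vehicle-only wells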
Cav32 inh – Cav3.2 calcium influx blockers – cell-based, Fluo-4 calcium fluorescence, FDSS, MLSMR library, primary screen | Voltage-dependent T-type calcium channel subunit alpha-1H (Homo sapiens), O95180 | Cav3.2-expressing cells; stronger effect = lower value | B-score at 10 µM | hit rate 4% among 100,000;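 active = single-dose well whose peak fluorescence ratio is a statistical outlier from its plate by either plate-standardised score or position-corrected B-score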
* hit, by the source's call; · = no result shown. A selection: hits, their analogues and other compounds. The true share with any hit is near 27%.

SMILES	CYP2C9 inh	CYP2C19 inhib	CYP2C19 act	CYP2C9 act	Cav32 inh
CCc1ccc2[nH]c(=O)c(CN(Cc3ccccc3)C(=O)Nc3ccccc3OC)cc2c1	90*	86*	0.1	0.1	-4.3*
COC(=O)COc1ccc(S(=O)(=O)Nc2ccc(NC(C)=O)cc2)cc1C	32	76*	0.2	0.7	0.086
CCCCn1nnnc1SCC(=O)N1CCOCC1	-14	38	0.6	1.1	0.022
Cc1cc(/C=C(\C#N)C(=O)Nc2ccccc2)c(C)n1-c1ccc2c(c1)OCO2	23	-1	1	0.8	-0.67
COC(=O)C1(C(=O)OC)NOC2C(=O)N(c3ccccc3)C(=O)C21 (stereo not drawn)	0	1	1	1	0.56
CCCCNC(=O)CSc1nnc(Cc2ccccc2)n1CC	·	·	·	·	0.19
O=C1CC(c2ccc3c(c2)OCO3)Sc2nc3ccccc3n21 (stereo not drawn)	64*	60*	0.4	0.4	-1.9
Cc1ccc(C(c2nnnn2C2CCCC2)N2CCN3CCCC3C2)cc1 (stereo not drawn)	-2	-2	1	1	0.11
CC(=O)COc1cc(C)cc2oc(=O)c(C)c(C)c12	34	17	0.8	0.7	-0.051
CCOc1ccc(C2/C(=C(/O)c3ccc(Cl)cc3)C(=O)C(=O)N2CCCN(C)C)cc1OC (stereo not drawn)	-30	-26	1.3	1.3	·
CN(C)CCN(Cc1ccccc1)c1nccc(N(C)C)c1C#N	23	12	0.9	0.8	0.53
O=C(O)/C=C/c1cn(-c2ncc(C(F)(F)F)cc2Cl)c2ccccc12	-3	-2	1	1	1.9
Cc1ccnc(SCCn2c(N3CCC(C)CC3)nc3c2c(=O)n(C)c(=O)n3C)n1	·	·	·	·	0.2
COC(=O)CNc1ccc2c(c1)OCO2	·	·	·	·	-1.1
C[N+]12CCCCC1C(COC(=O)c1ccc3c(c1)OCO3)CCC2 (stereo not drawn)	-29	7	0.9	1.3	·
COc1cc(C2Nc3ccc4ncccc4c3C3=C2C(=O)CCC3)cc(OC)c1O (stereo not drawn)	83*	40	0.6	0.2	0.92
Cc1c(Cl)cccc1NC(=O)c1cc(-c2ccccc2O)n[nH]1	-168	17	0.8	2.7*	·
O=C(Cc1cccs1)N(Cc1cccs1)C1(C(=O)NC2CCCCC2)CCCCC1	-19	-6	1.1	1.2	-5.5*
O=C(CSc1nnc(-c2cc3ccccc3cc2O)n1Cc1ccco1)N1CCc2ccccc2C1	81*	57*	0.4	0.2	-5.1*
COc1ccc(CCN(C(=O)c2cccc(F)c2)C2CC(=O)N(c3ccc(OC)cc3)C2=O)cc1 (stereo not drawn)	53*	67*	0.3	0.5	-0.59
O=C(NC1CCCC1)C(c1cccs1)N(C(=O)c1ccco1)c1ccc2c(c1)OCCO2 (stereo not drawn)	78*	80*	0.2	0.2	0.069
Cn1c(SCC(=O)Nc2ccc(NC(=O)c3cccs3)cc2)nnc1-c1ccncc1	·	·	·	·	0.22
O=C1C=C(NCc2ccc(Cl)cc2Cl)C2(CCCCC2)O1	13	49	0.5	0.9	-3.6
O=C(c1ccccc1)c1cc(F)c(N2CCOCC2)cc1Cl	-17	59*	0.4	1.2	-2.4
COc1cc2c(cc1OC)CN(CC(=O)Nc1ccccc1C#N)CC2	60*	55*	0.5	0.4	0.84
SMILES	CYP2C9 inh	CYP2C19 inhib	CYP2C19 act	CYP2C9 act	Cav32 inh
CC1Cc2ccccc2N1C(=O)CSc1nnc2n1C(C)(C)Cc1ccccc1-2 (stereo not drawn)	56*	74*	0.3	0.4	-3
O=C(Nc1cccc(NC(=O)c2nccc3ccccc23)c1)c1ccco1	-100	6	0.9	2*	·
COc1ccc(-c2nn3c(-c4ccco4)nnc3s2)cc1OC	18	16	0.8	0.8	-1.1
CCCNC(=O)c1cccc(Cn2nc(C)c(Br)c2C)c1	63*	85*	0.1	0.4	-0.14
CCOC(=O)C1=C(C)NC(=O)NC1c1ccc(OCC(=O)Nc2ccccc2)c(OC)c1 (stereo not drawn)	91*	70*	0.3	0.1	-1.9
COC(=O)c1ccc(NS(=O)(=O)c2ccc3c(c2)oc(=O)n3C)cc1	90*	89*	0.1	0.1	0.035
COc1ccc(CNC(=O)CCCCCn2c(SCC#N)nc3cc4c(cc3c2=O)OCO4)cc1	94*	48	0.5	0.1	-0.19
C=C(Cl)COc1cc(C)cc2oc(=O)cc(CC)c12	52*	43	0.6	0.5	-2
COc1ccc(OCC(=O)Nc2ccc(S(=O)(=O)Nc3cc(C)nc(C)n3)cc2)cc1	14	14	0.9	0.9	0.044
Cc1c(Br)c([N+](=O)[O-])nn1C(C)C(=O)Nc1c(C)n(C)n(-c2ccccc2)c1=O (stereo not drawn)	16	11	0.9	0.8	-0.27
O=C(CN1CCN(S(=O)(=O)c2ccc(F)cc2)CC1)Nc1ccc2c(c1)OCO2	32	43	0.6	0.7	·
CCCCS(=O)CC(COc1ccc(Cl)cc1)OC(=O)c1ccccc1 (stereo not drawn)	80*	95*	0	0.2	-3.5
Nn1cc(-c2ccccc2)nc1SCC(=O)NC1CCS(=O)(=O)C1 (stereo not drawn)	-1	10	0.9	1	-1
CN(C)CCNc1oc(-c2ccccc2F)nc1C#N	3	-1	1	1	0.5
CCn1c(SCC(=O)c2ccc(F)cc2)nnc1-c1ccoc1C	31	38	0.6	0.7	0.1
Cc1ccc(C)c(N(C(=O)CCC(=O)Nc2cc(C)on2)C(C(=O)NC2CCCC2)c2ccco2)c1 (stereo not drawn)	20	54*	0.5	0.8	-2.3
Cc1cc(C)n(C(=O)COc2ccc(Cl)cc2Cl)n1	·	·	·	·	0.54
Cc1cccc(N(CC(=O)Nc2ccc(F)cc2)S(C)(=O)=O)c1	82*	96*	0	0.2	-0.16
C[N+]1(CCCCCCC(=O)/C=N/O)CCCCCC1	4	7	0.9	1	0.12
O=C1c2ccccc2C(O)N1c1cccnc1 (stereo not drawn)	-13	-18	1.2	1.1	-0.47
Cc1nn(-c2ccccc2)c(OC(=O)c2cccs2)c1S(=O)(=O)c1ccccc1	80*	62*	0.4	0.2	-2.2
CCOCC(=O)Nc1cc(-c2cn3cccnc3n2)ccc1C	4	-4	1	1	·
OC(c1ccccc1)C1CN(Cc2ccccc2)CCC1(O)c1ccccc1 (stereo not drawn)	15	67*	0.3	0.9	-2
O=C(Cc1cccs1)Nc1cccnc1	6	7	0.9	0.9	1.7
N#Cc1cc2sc3nnc(-c4ccncc4)n3c2cc1C#N	65*	92*	0.1	0.3	2.1
O=C(Nc1nc(-c2ccccc2)cs1)c1cccc([N+](=O)[O-])c1	15	6	0.9	0.9	1.3
O=C(CSC1=NCCS1)Nc1ccc(S(=O)(=O)N2CCCCCC2)cc1	62*	39	0.6	0.4	-4.4*
